Screening data (PubChem BioAssay)
Pf growth 96h: Primary qHTS for delayed death inhibitors of the malarial parasite plastid, 96 hour incubation; P. falciparum luciferase reporter growth, 96 h; Potency, µM (highest dose often 28.7 µM), for inactives: at the highest dose activity change, negative = inhibition, hits mostly inhibitors; 320,000 tested, 6.9% active; AID 504834, 2011; note: potency is the fitted concentration of half-maximal effect
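Erythrocytes infected with luciferase-expressing P. falciparum were dispensed at 2% hematocrit and 0.05% parasitemia (final), then incubated with compounds 96 hours at 37 C in 5% CO2. Luminescence after detection reagent addition reported growth.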
HCMV inh: qHTS Assay for inhibitors of the human cytomegalovirus (HCMV); 410,000 tested, 4.5% active; activity change, negative = inhibition, % at 57.5 µM; HFF cells, HCMV-luciferase reporter, 72 h; hits give low values; AID 1259415, 2018; in the data active = activity change below about -60%; inconclusive = no clear call, values can overlap the other calls; inactive = above about -39%
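Compounds were evaluated in HFFs infected with an HCMV luciferase reporter virus (MOI 1 PFU/cell). Luciferase in lysates collected 72 h post infection served as the replication measure.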
Pf growth 48h: Primary qHTS for delayed death inhibitors of the malarial parasite plastid, 48 hour incubation | P. falciparum luciferase growth in erythrocytes, 48 h | Potency, µM (titrated, usually from 28.7 µM), for inactives: at the highest dose activity change, negative = inhibition, usual class: inhibitors | 310,000 tested, 5.9% active; note: potency is the fitted concentration of half-maximal effect
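Here the parasites carry a stable luciferase gene and grow inside erythrocytes in Albumax-based RPMI medium with compound for one erythrocytic cycle. Activity is scored as loss of luminescent signal.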
MARV entry inh: qHTS for inhibitors of binding or entry into cells for Marburg Virus. Marburg virus pseudotyped entry inhibition, cell reporter. Potency, µM (doses to about 37.8 µM), for inactives: at the top dose activity change, negative = inhibition, most hits filed as inhibitors. 300,000 tested, 1.8% active. AID 540276, 2011; calls by dose curve; tested in HEK293 cells; note: potency is the fitted concentration of half-maximal effect
LASV entry inh: qHTS for Inhibitors of binding or entry into cells for Lassa Virus; AID 540256, 2011; Lassa virus pseudotype entry inhibition, cell reporter; Potency, µM (top dose mostly 37.9 µM), for inactives: at the top dose activity change, negative = inhibition, hits mostly inhibitors; 300,000 tested, 1.2% active; calls by dose curve; tested in HEK293 cells; note: potency is the fitted concentration of half-maximal effect; nearly all actives have a fitted effect of over 50% in size
HCV inh: qHTS Assay for Inhibitors of Hepatitis C Virus (HCV); Huh7.5.1 HCVcc-Cre infection, luciferase reporter, 44 h; 340,000 tested, 3.4% active; Potency, µM (top dose mostly 41.8 µM), without a hit: at the highest dose activity change, negative = inhibition, usual class: inhibitors; note: potency is the fitted concentration of half-maximal effect
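Reporter virus HCVcc-Cre (~0.5 moi) infects cells exposed to compound; seeding density 1,000 cells/well with 4 h settling beforehand. Luminescence, 15 sec read, taken 44 h post-infection following a 15 min RT substrate incubation.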
* hit, by the source's call; ! = not confirmed by another sample; [ ] = another dose, or the depositor's remark. An excerpt weighted towards active compounds, which were near 14% of everything screened. Unless noted, calls come from the whole dose curve; as a rule, active = well fitted inhibition curve with a large enough effect; inconclusive = small, poorly fitted or top-dose-only effect, or another doubt; inactive = no such curve, though single readings can be large or run the other way. % is set by controls: 0 for no effect and ±100 for the full control effect.

For Cc1ccc(Cl)cc1N1CCN(C(=O)C2CCN(S(=O)(=O)c3cnc[nH]3)CC2)CC1 the results were Pf growth 96h 2.6µM*, HCMV inh 2, Pf growth 48h -6%, MARV entry inh -28%[46.1 µM], LASV entry inh 2% and HCV inh 4%.
`COCCn1c(SCC(=O)Nc2ccc(S(N)(=O)=O)cc2)nc2ccccc21` gave HCMV inh 15, Pf growth 48h 12%, MARV entry inh inconclusive, LASV entry inh -36% and HCV inh 2%.
Screening CCCCNc1c(-c2cccc(-c3cc(C(C)=O)cs3)c2)nc2ccc(C)cn12 returned Pf growth 96h inconclusive, HCMV inh 191, Pf growth 48h inconclusive and HCV inh inconclusive.
CCO[C@H]1OC(C(=O)NCc2nc3ccccc3[nH]2)=C[C@@H](C2CCCCC2)[C@@H]1CCCO was read as Pf growth 96h 9.3µM*, HCMV inh -27, Pf growth 48h inconclusive and HCV inh -6%.
Screening COc1cc2c(cc1OC)C(COc1cccc(C(F)(F)F)c1)N(C(=O)c1ccc(S(=O)(=O)N3CCCC3)cc1)CC2 (stereo not drawn) returned HCMV inh -7 and LASV entry inh inconclusive.
COC(=O)CN1C(=O)N/C(=C/c2cc3c(cc2OC)OCO3)C1=O was read as Pf growth 96h 0%, HCMV inh 16, Pf growth 48h 15%, MARV entry inh -1%[46.1 µM], LASV entry inh 14% and HCV inh 12%.
For COc1ccc(C2=NOC(Cn3nc(C(=O)NCc4cccs4)cc3-c3ccccc3)C2)cc1 (stereo not drawn) the results were Pf growth 96h inconclusive, HCMV inh -15, Pf growth 48h inconclusive and HCV inh 10µM*.
For CC(C)OCCCNC(=O)c1ccc(NS(C)(=O)=O)cc1 the results were Pf growth 96h 10µM*, HCMV inh 4, Pf growth 48h -5%, MARV entry inh 13%, LASV entry inh 4% and HCV inh -4%.
Cc1ccc(CC(=O)NCc2cccnc2)cc1 was read as Pf growth 96h 4%, HCMV inh 12 and Pf growth 48h 12%.
Screening O=C(NCC1CCCN1S(=O)(=O)c1cccs1)C(=O)Nc1ccccc1F (stereo not drawn) returned HCMV inh 17.
Screening Cc1ccc2c(c1)C(=O)C(=O)N2Cc1ccc(Cl)cc1 returned HCMV inh -39 and HCV inh inconclusive.
`CCOC(=O)c1sc2nc(CC(=O)OC)nc(NCc3ccco3)c2c1C` gave Pf growth 96h -23%, HCMV inh -35, Pf growth 48h 2.6µM*, MARV entry inh inconclusive, LASV entry inh -26% and HCV inh inconclusive.
CC(NC(=O)NC(=O)c1cccc([N+](=O)[O-])c1)C1CC1 (stereo not drawn) was read as Pf growth 96h 22%, Pf growth 48h 10µM*, MARV entry inh 4%[46.1 µM], LASV entry inh 25%[46.1 µM] and HCV inh 8%.
`C=CCC[C@@H](Cc1ccc(F)cc1)C(=O)OC[C@@H](Cc1ccccc1)NC(=O)[C@H](CC=C)CC(=O)NCCO` gave HCMV inh -20 and HCV inh 7.1µM*.
NCCCn1c(C(=O)c2cc(Cl)c(N)c(Cl)c2)c2ccc(C(F)(F)F)cc2[n+]1[O-] was read as Pf growth 96h inconclusive, HCMV inh 29, Pf growth 48h 6.6µM* and HCV inh -7%.
For CCOC(=O)c1cc2c(ccn2C)n1CC(=O)Nc1ccc(F)cc1 the results were Pf growth 96h inconclusive, HCMV inh 11, Pf growth 48h 12% and HCV inh 2%.
COc1ccc(C(=O)CC2(O)C(=O)Nc3c(C)cccc32)c(OC)c1OC (stereo not drawn) was read as HCMV inh -7 and LASV entry inh inconclusive.
`Cc1ccc(-c2ccc(/C=C3\C(=O)ON=C3c3ccccc3)o2)c([N+](=O)[O-])c1` gave Pf growth 96h 17%, HCMV inh -94*, Pf growth 48h -1%, MARV entry inh inconclusive, LASV entry inh 2% and HCV inh inconclusive.
`COc1cc(S(=O)(=O)N2CCC(O)(c3cccc(C(F)(F)F)c3)CC2)ccc1-n1cnnn1` gave Pf growth 96h inconclusive, HCMV inh -27, Pf growth 48h 10µM*, MARV entry inh 2%, LASV entry inh 0% and HCV inh 1.6µM*!.
For CCOC(=O)N(C)C[C@@H]1OCc2cn(nn2)CCCC(=O)N([C@H](C)CO)C[C@H]1C the results were HCMV inh -5.
O=C(/C=C/[C@H]1O[C@@H](n2cnc3c(NC(=O)c4ccccc4)ncnc32)[C@H](O)[C@@H]1O)NCCCN1CCCC1=O was read as HCMV inh -20.
Screening COc1ccc(NC(=O)CC2C(=O)N(c3cccc(OC)c3)C(=O)N2Cc2cccnc2)cc1 (stereo not drawn) returned HCMV inh -22 and LASV entry inh 0%[46.1 µM].
N#C/C(=C\c1ccccc1)C(=O)OCC(=O)N1CCCC1 was read as Pf growth 96h 21%, HCMV inh -18, Pf growth 48h 9.3µM* and HCV inh 3%.
Cc1ccccc1CNC(=O)Cn1ccc2cc(S(=O)(=O)N3CCCCC3)ccc21 was read as HCMV inh -7 and LASV entry inh 19%[46.1 µM].
`S=C(NCc1ccccc1)N1CCn2cccc2C1c1cccnc1` (stereo not drawn) gave Pf growth 96h 4.7µM*, HCMV inh -71*, Pf growth 48h 4.7µM*, MARV entry inh inconclusive, LASV entry inh inconclusive and HCV inh -5%.
`CC(C)c1ccc(C2C3=C(COC3=O)Nc3cc4c(cc32)OCO4)cc1` (stereo not drawn) gave Pf growth 96h inconclusive, HCMV inh -88*, Pf growth 48h 1%, MARV entry inh inconclusive, LASV entry inh inconclusive and HCV inh -46%.
COc1ccc(C(=O)NC2CC(=O)N(c3ccc4c(c3)OCCO4)C2)cc1 (stereo not drawn) was read as HCMV inh 2 and LASV entry inh 12%[46.1 µM].
